# Compound activity from PubChem.
# In the library only some 19% were active in any assay of this set; here they are far more common.
# TGFb inhibitor = qHTS for Inhibitors of TGF-b. HepG2 CAGA-GFP TGF-b/SMAD3 reporter, GFP fluorescence, 18 h; TGF-beta stimulated, 500 pg/mL final. Potency, µM (highest dose often 46.1 µM), without a hit: top-dose activity, negative = inhibition, usual class: inhibitors. actives 1.2% (n = 410,000); further: potency means the concentration at half of the fitted maximal effect; on the % scale 0 is the no-effect control and ±100 the full control effect; nearly all actives have a fitted effect of over 65% in size
#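 HEPG2 CAGA-GFP cells (1000/well, DMEM with 1% FBS) were pre-incubated 2 h at 37 degrees C, given compound by pin tool, then stimulated with TGF-beta at 500 pg/mL final for 18 h before per-cell GFP fluorescence imaging.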
# HepG2 tox = qHTS for Inhibitors of TGF-b: Cytotox Counterscreen. HepG2 CAGA-GFP viability, ATP luminescence, 18 h. actives 0.76% (n = 410,000). AID 588856, 2011. Potency, µM (doses to about 46.1 µM), for inactives: top-dose activity change, negative = cytotoxicity, hits mostly cytotoxic; further: potency means the concentration at half of the fitted maximal effect
#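 HepG2 CAGA-GFP cells (1000/well, DMEM with 1% FBS) received compound, then TGF-beta at 500 pg/mL final, and were incubated 18 hours at 37 degrees C. Viability was read by CellTiter-Glo luminescence. Media-only wells were set as complete cell-killing and DMSO as no toxicity.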
# TDP1 cell CPT = qHTS for Inhibitors of human tyrosyl-DNA phosphodiesterase 1 (TDP1): qHTS in cells in presence of CPT; chicken DT40 Tdp1-/-;hTDP1 cells + 20 nM CPT, ATP luminescence, 48 h; Potency, µM (top dose mostly 46.2 µM), for the others: top-dose activity change, negative = growth inhibition, usual class: inhibitors; actives 12% (n = 420,000); further: potency means the concentration at half of the fitted maximal effect; on the % scale 0 is the no-effect control and ±100 the full control effect; nearly all actives have a fitted effect of over 55% in size
#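 Cell growth measured by CellTiter-Glo luminescence after a minimum 48 h, 37 C compound exposure with 20 nM CPT in Tdp1-knockout DT40 cells stably expressing hTDP1, seeded 400/well; qHTS titration format.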
# TDP1 cell noCPT = qHTS for Inhibitors of human tyrosyl-DNA phosphodiesterase 1 (TDP1): qHTS in cells in absence of CPT; Potency, µM (titrated, usually from 46.2 µM), inactives show at the highest dose activity change, negative = growth inhibition, usual class: inhibitors; DT40 Tdp1-/- hTDP1 cells, no CPT, ATP luminescence, 48 h; actives 15% (n = 420,000); further: potency means the concentration at half of the fitted maximal effect; on the % scale 0 is the no-effect control and ±100 the full control effect; nearly all actives have a fitted effect of over 55% in size
#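 Seeded 400 DT40-hTDP1 cells/well (vehicle DMSO, no 20 nM CPT); pinned compounds; ≥48 hr at 37 °C; CellTiter-Glo luminescence as viability measure.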
# IL-1B inflam inh = qHTS for Inhibitors of Inflammasome Signaling: IL-1-beta AlphaLISA Primary Screen. THP-1 LPS/ATP IL-1B secretion, AlphaLISA, 16 h; hits give low values. activity change, % at 57.5 µM. actives 4.7% (n = 360,000). AID 743279, 2014; in the data active means activity change below about -50%; inconclusive means mostly about -30% to -49%; further: on the % scale 0 is the no-effect control and ±100 the full control effect
#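 THP-1 cells pretreated 1 hr with compounds (up to 57.5 uM final), then stimulated with LPS (250 ng/mL final) plus ATP (1.25 mM final); secreted IL-1B measured by AlphaLISA after 16 hr, decreased signal indicating inhibition.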
# ASM inhibitor = Inhibitors of Secretory Acid Sphingomyelinase (S-ASM): qHTS | Sphingomyelin phosphodiesterase (Homo sapiens), P17405 | placental ASM, HMU-PC fluorogenic substrate, 60 min | Potency, µM (top dose mostly 57.5 µM), without a hit: at the top dose activity change, negative = inhibition, most hits filed as inhibitors | actives 0.006% (n = 340,000) | AID 504937, 2011; further: potency means the concentration at half of the fitted maximal effect
# Target sequence (P17405 47-631 limits assumed): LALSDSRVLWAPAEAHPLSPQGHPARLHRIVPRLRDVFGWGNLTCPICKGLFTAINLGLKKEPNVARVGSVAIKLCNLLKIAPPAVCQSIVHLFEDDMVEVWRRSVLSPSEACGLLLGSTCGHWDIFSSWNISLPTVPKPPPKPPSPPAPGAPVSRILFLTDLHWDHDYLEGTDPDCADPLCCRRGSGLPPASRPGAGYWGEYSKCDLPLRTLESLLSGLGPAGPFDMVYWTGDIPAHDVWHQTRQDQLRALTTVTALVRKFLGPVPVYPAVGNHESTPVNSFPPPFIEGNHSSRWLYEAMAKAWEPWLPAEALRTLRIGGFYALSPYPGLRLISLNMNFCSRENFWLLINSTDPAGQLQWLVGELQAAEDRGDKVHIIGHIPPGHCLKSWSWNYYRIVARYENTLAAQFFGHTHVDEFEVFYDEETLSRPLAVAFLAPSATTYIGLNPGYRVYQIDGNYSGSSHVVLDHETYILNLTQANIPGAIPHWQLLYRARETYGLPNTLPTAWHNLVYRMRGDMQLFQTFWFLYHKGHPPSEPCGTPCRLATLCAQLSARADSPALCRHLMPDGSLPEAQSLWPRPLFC
#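 Fluorogenic HMU-PC substrate (9 uM final) is turned over by placental ASM in 60 min at 37 C after a 10 min compound preincubation. Reaction ended by alkaline stop (pH 10), with fluorescence read at 386/447 nm.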
# An asterisk follows results filed as active; ? = inconclusive; / = no result given; [ ] = remark or other dose. Unless noted, the call rests on the fitted dose curve; in most records, active means well fitted curve in the direction sought with a large enough effect; inconclusive means small, poorly fitted or top-dose-only effect, or another doubt; inactive means no such curve, though single readings can be large; an effect the other way counts as inactive or inconclusive.
SMILES,TGFb inhibitor,HepG2 tox,TDP1 cell CPT,TDP1 cell noCPT,IL-1B inflam inh,ASM inhibitor
Cc1ccc(C)c(N(CC(=O)N/N=C/c2ccc(-c3ccc([N+](=O)[O-])cc3)o2)S(=O)(=O)c2ccccc2)c1,?,-14.1%,?,?,-14.1,2.7%
CN1CCN(C(c2ccccc2Cl)c2sc3nc(-c4ccco4)nn3c2O)CC1 (stereo not given),12.3%,4.5%,0.3%,-3.0%,/,/
CCCC(=O)OC1=C(C(C)=O)N(Cc2ccccc2)S(=O)(=O)c2ccccc21,13.9%,-9.9%,?,?,/,/
COCOCCn1cc(CN2CCS(=O)(=O)N(Cc3ccc(-c4ccc(F)cc4)cc3)C(CC(C)C)C2=O)nn1 (stereo not given),?,-101.0%,25.9µM*,14.6µM*,-18.2,/
CCOC(=O)Cc1cc(=O)n(-c2nc3ccccc3s2)[nH]1,-8.7%,-12.2%,-29.2%,18.4µM*,12.7,-0.3%
CCC(C)CCN1C(Nc2ccccc2)=NC[C@@H]1C (stereo not given in full),22.4%,-0.2%,?,11.6µM*,4.7,2.4%
Cc1ccc(-c2csc(NC(=O)N3CCOCC3)n2)cc1,-6.5%,11.5%,?,?,-23.9,-0.3%
CC(OC(=O)C1CC(O)CN1S(=O)(=O)c1ccccc1[N+](=O)[O-])C(=O)N1CCCCC1 (stereo not given),-1.4%,-0.8%,-12.7%,-12.3%,-0.3,4.5%
Cc1ccc(-c2nc3c(c(SCC(=O)Nc4cccc(C(=O)O)c4)n2)Cc2cccc(C)c2O3)cc1,-4.2%,-0.5%,-1.1%,?,/,/
CCOc1ccc(NC(=O)CCC(=O)NNC(=O)c2ccccc2Cl)cc1,-1.9%,2.1%,-4.3%,-1.6%,9.3,5.4%
COc1ccc(CCNc2nc(C)cc(=O)[nH]2)cc1OC,-5.7%,0.5%,-0.9%,7.5%,26.7,6.4%
CN(C(=S)Nc1ccc(Oc2ccccc2)cc1)C1CCCCC1,?,-34.2%,?,25.9µM*,-100.5*,-1.3%
NC(c1ccccc1)c1csc(Nc2ccc(C(=O)c3ccccc3)cc2)n1 (stereo not given),?,-99.9%,?,18.4µM*,?,/
CCOC(=O)CCCNC(=O)COC(=O)[C@@H]1CCCN1S(=O)(=O)c1ccc(Cl)cc1,3.8%,-16.9%,-5.6%,-24.1%,53.7,5.8%
Oc1ccc(C(=S)N2CCCCCC2)cc1,12.0%,-24.0%,-16.8%,-3.1%,2.6,2.2%
CCN(CC)c1ccc(CN2CCC(C(=O)NCc3ccc(C)cc3)CC2)cc1,-19.3%,-46.3%,14.6µM*,14.6µM*,-1.8,4.7%
COc1cc(/C=C/CNC[C@H]2O[C@@H](n3ccc(=O)[nH]c3=O)[C@H](O)[C@@H]2O)ccc1O,-9.9%,-2.6%,3.8%,-0.6%,34.6,5.2%
COc1ncc2nc(-c3cccc(C#N)c3)c(=O)n(CCC#N)c2n1,/,/,7.4%,-8.0%,/,/
O=c1c2ccccc2n(Cc2c(F)cccc2Cl)c(=O)n1Cc1ccccc1,1.5%,-9.3%,?,-24.5%,/,/
CCOC(=O)CSc1nnc(C2CCCCC2)n1C,1.4%,-9.4%,-21.4%,-5.2%,2.4,4.5%
COC(CNC(=O)c1ccc2nc(-c3cccs3)c(-c3cccs3)nc2c1)OC,-0.7%,-24.2%,18.4µM*,13µM*,-51.2*,341.7%
Cc1ccc(-c2cc(C(=O)N3CCCCC3)c3ccccc3n2)cc1C,?,-31.5%,16.4µM*,23.1µM*,-27.1,-0.6%
O=C(/C(Br)=C/Nc1cc(Cl)ccc1Cl)C(F)(F)F,?,-31.1%,20.6µM*,14.6µM*,0.0,0.3%
O=C1NCCCCC1NS(=O)(=O)c1ccc(Cl)cc1 (stereo not given),4.2%,0.7%,-11.8%,-10.0%,2.7,1.3%
CC(C)(C)OC(=O)N1CCC(c2c(C(=O)N3CCN(c4ccccn4)CC3)cnn2-c2ccccc2Cl)CC1,?,-23.9%,?,18.4µM*,/,/
SMILES,TGFb inhibitor,HepG2 tox,TDP1 cell CPT,TDP1 cell noCPT,IL-1B inflam inh,ASM inhibitor
CC1CCCCC1NCC#CCOc1ccc(Cl)cc1 (stereo not given),13.2%,5.4%,?,?,-22.0,4.1%
COCCN(C(=O)c1ccccc1Oc1ccccc1)c1c(N)n(CC(C)C)c(=O)[nH]c1=O,16.1%,12.5%,-6.7%,-1.7%,5.2,3.8%
Cc1ccc(-c2nc(CS(=O)(=O)CC(=O)NC(C)CCc3ccccc3)c(C)o2)cc1 (stereo not given),11.2µM*,-61.5%,?,?,/,/
COc1ccc(S(=O)(=O)N2CCC[C@H]2C(=O)N2CCC[C@H]2C(=O)NCc2ccccn2)cc1C,/,/,0.1%,-26.5%,-7.1,/
CC1CCN(c2nc3c(S(=O)(=O)c4ccccc4)nnn3c3ccsc23)CC1,?,-55.6%,-7.0%,-11.2%,/,/
CCC(CC)C(=O)N(C)c1c(C)nc2c(OCc3ccc(F)c(F)c3)cccn12,-12.3%,-31.0%,?,20.6µM*,17.1,/
c1cc2c(cc1CN1CCN(C3CCCCCC3)CC1)OCO2,-0.5%,-11.5%,-17.1%,-0.6%,2.2,-1.2%
COCCCN1C(=O)C(CC(=O)NCc2cccc3ccccc23)CC(C(=O)N2CCCCCC2)=C1C (stereo not given),/,/,-5.6%,11.7%,/,/
COCC(C)n1c(SCc2ccc(OC)c(F)c2)nc2ccccc2c1=O (stereo not given),?,6.8%,5.8µM*,4.11µM*,50.7,-0.9%
Cn1c(N)c(C(=O)COC(=O)/C=C/c2cccc(Cl)c2)c(=O)n(C)c1=O,9.0%,-4.5%,-6.7%,-17.8%,11.8,-17.9%
CC1(C)CC(=O)CC(=O)/C1=N\Nc1c(Cl)cc(Cl)cc1Cl,-0.9%,4.0%,?,18.4µM*,42.8,1.8%
Nc1cc(=O)nc(SCC(=O)Nc2ccc(F)cc2)n1-c1cccc(Cl)c1,-3.9%,-4.7%,1.2%,-13.2%,/,/
Cc1ccc(-c2csc(NCCc3nc4cc(Cl)c(Cl)cc4n3CCCO)n2)cc1,?,-18.2%,?,?,-56.0*,-17.9%
COc1cccc(CN2CCC3(CCC(CNC(=O)c4ccco4)O3)CC2)c1OC (stereo not given),/,/,7.0%[9.04 µM],-20.9%,/,/
